# Results taken from PubChem BioAssay.
# Activity calls are given as the source filed them.
# Target: NADPH oxidase 4 (Homo sapiens) (UniProt Q9NPH5)
# Experiment: NOX4-dependent H2O2 signal modulators, primary screen, NOX inhibitor project, cell-based, HEK293-NOX4, tetracycline-induced, Amplex Red fluorescence (AID 1160)
# Conditions: 45 min, higher = more signal, called active from +8 up or from −8 down
# Chain of NADPH oxidase 4 (Homo sapiens) (Q9NPH5 whole entry, looked up): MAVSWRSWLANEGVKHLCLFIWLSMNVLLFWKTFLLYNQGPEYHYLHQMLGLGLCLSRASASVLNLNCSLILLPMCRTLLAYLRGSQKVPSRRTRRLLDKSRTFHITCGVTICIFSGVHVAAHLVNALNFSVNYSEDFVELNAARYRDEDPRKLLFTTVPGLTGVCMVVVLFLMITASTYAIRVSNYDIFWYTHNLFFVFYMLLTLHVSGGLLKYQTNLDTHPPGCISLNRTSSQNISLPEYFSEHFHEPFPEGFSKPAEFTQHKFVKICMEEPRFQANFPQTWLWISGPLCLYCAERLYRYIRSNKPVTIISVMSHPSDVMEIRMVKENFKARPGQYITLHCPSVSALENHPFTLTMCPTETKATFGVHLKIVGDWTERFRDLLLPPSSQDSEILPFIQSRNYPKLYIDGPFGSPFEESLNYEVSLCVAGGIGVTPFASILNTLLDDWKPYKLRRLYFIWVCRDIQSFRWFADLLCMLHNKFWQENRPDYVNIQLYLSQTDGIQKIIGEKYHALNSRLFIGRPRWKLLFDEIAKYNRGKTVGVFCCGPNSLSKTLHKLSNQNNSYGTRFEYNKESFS
row,SMILES,z-score
1,COc1cc(C(O)C2C=CC3C(=O)N(Cc4ccccc4)C(=O)C3N2n2cnnc2)cc(OC)c1OC (stereo unspecified),-0.564 (inactive)
2,COc1ccc(C(=O)Nc2cccc(CN3C(=O)[C@@]4(O[C@@H](CC(=O)N(CCO)Cc5ccccc5)[C@H]([Si](C)(C)c5ccc(OC)cc5)[C@H]4C)c4ccccc43)c2)cc1,0.56 (inactive)
3,C=CCC(OC(C)=O)[C@@H]1[C@@H](N(Cc2ccc(-c3cccc(C(F)(F)F)c3)o2)C(=O)Cc2ccc(OC)cc2)c2cc(OCCCO)ccc2N1C(=O)Cc1ccc2ccccc2c1 (stereo partly specified),-1.4 (inactive)
4,CO[C@H]1O[C@H](CO)[C@@H](OC(=O)c2ccc(Br)cc2)[C@@H]2OC(=O)[C@H](Cc3ccccc3)C/C=C/C[C@@H](Cc3ccccc3)C(=O)O[C@@H]12,-0.416 (inactive)
5,O=C(CS)NCCCCCCNC(=O)[C@@H]1C[C@@H]2C(=O)NCC(=O)N2[C@@H]1c1ccc(O)cc1,0.147 (inactive)
6,COCCOC(=O)N1C(=O)[C@@]2(c3cc(C#CCNC(N)=O)ccc31)[C@H](c1ccc(OCCO)cc1)N1[C@H](c3ccccc3)[C@H](c3ccccc3)OC(=O)[C@H]1[C@@H]2C(=O)NC[C@H](O)c1ccccc1,1.06 (inactive)
7,CC(C)C[C@@H]1NC(=O)CNC(=O)[C@@]23C(=O)N[C@@H](Cc4ccccc4)C2[C@H](C)[C@@]2(C)O[C@H]2C3/C=C/C/C=C\CNC1=O (stereo partly specified),1.1 (inactive)
8,COCCOC(=O)N1C(=O)[C@@]2(c3cc(C#CC4(O)CCCCCC4)ccc31)[C@H](c1ccc(OCCO)cc1)N1[C@H](c3ccccc3)[C@H](c3ccccc3)OC(=O)[C@H]1[C@@H]2C(=O)Nc1nc2ccccc2s1,0.131 (inactive)
9,COCCOC(=O)N1C(=O)[C@@]2(c3cc(C#CCC(C(=O)OC)C(=O)OC)ccc31)[C@H](C(=O)NC[C@H](O)c1ccccc1)[C@H]1C(=O)O[C@H](c3ccccc3)[C@H](c3ccccc3)N1[C@@H]2c1ccc(O)cc1,1.01 (inactive)
10,C=C(C(=O)CC[C@H](OC(=O)c1ccccc1-c1ccccc1C(=O)O)c1ccccc1OCCO)C(C)C,-0.13 (inactive)
11,C=C(C)[C@@H]1CC=C(C(O)C2C=CC3C(=O)N(c4ccccc4)C(=O)C3N2Nc2ccc(C#N)cc2)CC1 (stereo partly specified),-3.56 (inactive)

# Target: NADPH oxidase 5 (Homo sapiens) (UniProt Q96PH1)
# Experiment: NOX5-dependent H2O2 signal modulators, primary screen, NOX inhibitor project, cell-based, HEK293-NOX5, Amplex Red fluorescence (AID 1161)
# Conditions: HEK293-NOX5, ionomycin, 45 min, higher = more signal
# Chain of NADPH oxidase 5 (Homo sapiens) (Q96PH1 whole entry, looked up): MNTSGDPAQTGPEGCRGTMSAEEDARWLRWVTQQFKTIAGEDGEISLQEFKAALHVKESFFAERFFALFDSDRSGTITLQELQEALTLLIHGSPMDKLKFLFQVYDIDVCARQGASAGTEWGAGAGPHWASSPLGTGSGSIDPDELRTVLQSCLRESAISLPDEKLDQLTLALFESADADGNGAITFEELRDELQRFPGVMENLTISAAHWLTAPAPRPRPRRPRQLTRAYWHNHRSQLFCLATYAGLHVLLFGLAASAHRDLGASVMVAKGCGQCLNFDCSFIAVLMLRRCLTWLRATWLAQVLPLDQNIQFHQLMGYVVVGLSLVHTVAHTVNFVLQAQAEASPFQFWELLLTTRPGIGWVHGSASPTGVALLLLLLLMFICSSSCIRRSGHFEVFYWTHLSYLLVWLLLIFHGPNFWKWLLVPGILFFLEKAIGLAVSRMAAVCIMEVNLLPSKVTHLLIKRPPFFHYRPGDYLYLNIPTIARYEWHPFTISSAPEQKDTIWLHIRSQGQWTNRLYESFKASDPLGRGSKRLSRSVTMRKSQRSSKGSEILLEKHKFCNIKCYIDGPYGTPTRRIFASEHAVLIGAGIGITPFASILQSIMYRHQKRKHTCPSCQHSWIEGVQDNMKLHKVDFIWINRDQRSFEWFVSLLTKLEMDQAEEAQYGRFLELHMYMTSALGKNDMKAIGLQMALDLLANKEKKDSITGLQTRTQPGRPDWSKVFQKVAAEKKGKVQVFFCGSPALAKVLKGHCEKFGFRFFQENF
row,SMILES,z-score
1,COC(=O)C(CC#Cc1ccc2c(c1)[C@]1(C(=O)N2)[C@H](c2ccc(O)cc2)N2[C@H](c3ccccc3)[C@H](c3ccccc3)OC(=O)[C@H]2[C@@H]1C(=O)N1CCCCCCC1)C(=O)OC,1.63
2,CC(C)=CCCC(C)=CC(O)C1C=CC2C(=O)N(c3ccccc3)C(=O)C2N1Nc1ccccc1F (stereo unspecified),0.83
3,CN(C)CCCCNC(=O)[C@H]1C[C@H]2C(=O)N[C@@H](CCCC[N+](C)(C)C)C(=O)N2[C@H]1c1ccc(O)cc1,1.31
4,CN(C)CCCNC(=O)[C@@H]1c2ccccc2C(=O)N(C2CCCCC2)[C@H]1c1ccc(CO)cc1,-0.301
5,CC(C)CNC(=O)[C@@H]1c2ccccc2C(=O)N(C2CCCCC2)[C@H]1c1ccc(CO)cc1,0.297
6,O=C1C2C=CC(C(O)c3ccco3)N(Nc3ccccc3)C2C(=O)N1c1ccccc1 (stereo unspecified),-2.52
7,COc1ccc([Si](C)(C)[C@@H]2[C@@H](CCn3cc([C@H](O)c4ccccc4)nn3)O[C@]3(C(=O)N(c4ccccc4)c4ccccc43)[C@H]2C)cc1,0.506
8,CCCNC(=O)[C@@]1(Sc2ccc(C)cc2)CC(=O)N(C2CCCCC2)[C@@H]1c1ccc(CO)cc1I,1.61
9,COC(=O)C(CC#Cc1ccc2c(c1)[C@]1(C(=O)N2)[C@H](C(=O)Nc2nc3ccccc3s2)[C@H]2C(=O)O[C@H](c3ccccc3)[C@H](c3ccccc3)N2[C@@H]1c1ccc(OCCO)cc1)C(=O)OC,0.613
10,CC(=O)NCCCC[C@@H]1NC(=O)[C@@H]2C[C@H](C(=O)NCCCCCCN)[C@H](c3cccc(OCCO)c3)N2C1=O,-0.568
11,COc1ccc([Si](C)(C)[C@H]2[C@H](CCO)O[C@@]3(C(=O)N(Cc4ccc(N5C(=O)c6ccccc6Oc6ccccc65)cc4)c4ccccc43)[C@@H]2C)cc1,1.9
12,CCCCC=C[C@@H](NC(=O)c1ccccc1)c1ccccc1,-2.28
13,COCCOC(=O)N1C(=O)[C@@]2(c3cc(C#CC4=CCCCC4)ccc31)[C@H](C(=O)N1CCCCCCC1)[C@H]1C(=O)O[C@H](c3ccccc3)[C@H](c3ccccc3)N1[C@@H]2c1ccc(OCCO)cc1,-0.934
14,COCCOC(=O)N1C(=O)[C@@]2(c3cc(C#CCNC(N)=O)ccc31)[C@H](c1ccc(O)cc1)N1[C@H](c3ccccc3)[C@H](c3ccccc3)OC(=O)[C@H]1[C@@H]2C(=O)N1CCN(c2ncccn2)CC1,1.13
15,COCCOC(=O)N1C(=O)[C@@]2(c3cc(C#CCCO)ccc31)[C@H](c1ccccc1OCCO)N1[C@H](c3ccccc3)[C@H](c3ccccc3)OC(=O)[C@H]1[C@@H]2C(=O)N1CCCCCCC1,1.35
16,CC(=O)N1CC(C(O)C2C=CC3C(=O)NC(=O)C3N2Nc2ccc(Cl)cc2Cl)c2ccccc21 (stereo unspecified),-2.57
17,COc1cc2c(cc1OC)CN(C(=O)[C@@H]1[C@H]3C(=O)O[C@H](c4ccccc4)[C@H](c4ccccc4)N3[C@H](c3ccc(O)cc3)[C@@]13C(=O)Nc1ccc(C#CCCO)cc13)CC2,0.532
18,NCCCCCNC(=O)[C@H]1C[C@H]2C(=O)N[C@@H](Cc3ccccc3)C(=O)N2[C@H]1c1ccc(O)cc1,-0.912

row,SMILES,z-score
1,CC(C)OC(=O)CC(=O)CC(O)c1ccc([N+](=O)[O-])cc1 (stereo unspecified),0.39
2,CCCNC(=O)[C@@]1(C)c2ccccc2C(=O)N(Cc2ccccc2)[C@H]1c1ccc(CO)cc1,0.885
3,COC(=O)[C@@]1(Cc2ccc(OC)cc2)[C@H]2c3cc(C(=O)N4CCCC4)n(Cc4cc(C)n(C)n4)c3C[C@H]2CN1C(=O)c1ccccc1,-2.8
4,C=CCC(OC(C)=O)[C@@H]1[C@@H](N(Cc2ccc(-c3cccc(C(F)(F)F)c3)o2)C(=O)c2ccc(C)cc2)c2cc(OCCCO)ccc2N1C(=O)Cc1ccc(OC)cc1 (stereo partly specified),0.233
5,CC(=O)n1cc(C(O)C2C=CC3C(=O)N(c4ccccc4)C(=O)C3N2Nc2ccc(C(C)C)cc2)c2ccccc21 (stereo unspecified),-3.44
6,C=CCC(OC(C)=O)[C@@H]1[C@@H](N(Cc2ccc(-c3ccccc3)cc2)C(=O)c2ccc(C)cc2)c2cc(OCCCO)ccc2N1C(=O)Cc1ccc2ccccc2c1 (stereo partly specified),1.62
7,COc1cc(C(O)C2C=CC3C(=O)N(Cc4ccccc4)C(=O)C3N2n2cnnc2)cc(OC)c1OC (stereo unspecified),-0.665
8,COc1ccc(C(=O)Nc2cccc(CN3C(=O)[C@@]4(O[C@@H](CC(=O)N(CCO)Cc5ccccc5)[C@H]([Si](C)(C)c5ccc(OC)cc5)[C@H]4C)c4ccccc43)c2)cc1,2.08
9,C=CCC(OC(C)=O)[C@@H]1[C@@H](N(Cc2ccc(-c3cccc(C(F)(F)F)c3)o2)C(=O)Cc2ccc(OC)cc2)c2cc(OCCCO)ccc2N1C(=O)Cc1ccc2ccccc2c1 (stereo partly specified),-1.11
10,CO[C@H]1O[C@H](CO)[C@@H](OC(=O)c2ccc(Br)cc2)[C@@H]2OC(=O)[C@H](Cc3ccccc3)C/C=C/C[C@@H](Cc3ccccc3)C(=O)O[C@@H]12,-1.82
11,O=C(CS)NCCCCCCNC(=O)[C@@H]1C[C@@H]2C(=O)NCC(=O)N2[C@@H]1c1ccc(O)cc1,1.51
12,COCCOC(=O)N1C(=O)[C@@]2(c3cc(C#CCNC(N)=O)ccc31)[C@H](c1ccc(OCCO)cc1)N1[C@H](c3ccccc3)[C@H](c3ccccc3)OC(=O)[C@H]1[C@@H]2C(=O)NC[C@H](O)c1ccccc1,-0.137
13,CC(C)C[C@@H]1NC(=O)CNC(=O)[C@@]23C(=O)N[C@@H](Cc4ccccc4)C2[C@H](C)[C@@]2(C)O[C@H]2C3/C=C/C/C=C\CNC1=O (stereo partly specified),0.149
14,COCCOC(=O)N1C(=O)[C@@]2(c3cc(C#CC4(O)CCCCCC4)ccc31)[C@H](c1ccc(OCCO)cc1)N1[C@H](c3ccccc3)[C@H](c3ccccc3)OC(=O)[C@H]1[C@@H]2C(=O)Nc1nc2ccccc2s1,1.94
15,COCCOC(=O)N1C(=O)[C@@]2(c3cc(C#CCC(C(=O)OC)C(=O)OC)ccc31)[C@H](C(=O)NC[C@H](O)c1ccccc1)[C@H]1C(=O)O[C@H](c3ccccc3)[C@H](c3ccccc3)N1[C@@H]2c1ccc(O)cc1,1.84
16,C=C(C(=O)CC[C@H](OC(=O)c1ccccc1-c1ccccc1C(=O)O)c1ccccc1OCCO)C(C)C,-1.51
17,C=C(C)[C@@H]1CC=C(C(O)C2C=CC3C(=O)N(c4ccccc4)C(=O)C3N2Nc2ccc(C#N)cc2)CC1 (stereo partly specified),-2.27
